# Test results taken from PubChem BioAssay.
# “And” between values parts separate entries of the source, which are not always exact repeats. Identical values can stand only once. The source made the active and inactive calls.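 How the source made its calls, unless noted: active means inhibition at or above 50% relative to wild type and mutant plate controls; inactive means inhibition below 50%.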
# Key:
# [1] = inhibitors of TNFa-induced NFkB p65 translocation, primary screen, imaging, HUVEC, MLSMR starter and 10KST1 sets (AID 438;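 active means inhibition above 20% together with a positive visual image hit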;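 further: compound added about 3h40 before a 20 min TNFalpha stimulation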;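 on inhibition: signal is the nuclear over cytoplasmic p65 intensity ratio per well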); settings: HUVEC TNFa-induced p65 nuclear translocation; cell count: measured here: nuclei count (cytotoxicity indicator), at 2.08 µM unless noted; inhibition: at 2 µM, stronger effect = higher value unless noted
# [2] = reduction of polyQ htt aggregates in cells – imaging, exon1htt(103Q)mCFP cells, high-content imaging, primary screen (AID 483;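 active means visual image review flags a hit and inhibition of aggregation exceeds 20%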;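 further: compound exposure lasted 3 days before fixation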;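 on nuclei count: percent of the per-plate median nuclei count of sample wells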); settings: exon1htt(103Q)mCFP cell line, aggregate imaging, at 2 µM; inhibition of aggregation: stronger effect = higher value; nuclei count: measured here: cell count, toxicity
# [3] = endothelial E-selectin expression blockers – imaging, HUVEC, immunofluorescence, MLSMR starter and 10KST1 sets, primary screen (AID 487;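 active means visually confirmed hit in the image check and inhibition above 20%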;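 on inhibition: signal is fraction of cell area covered by stained E-selectin grains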;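 on nuclei count: 100% = median nuclei count of all wells on the same plate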); settings: HUVEC TNFalpha-induced E-selectin immunofluorescence imaging, at 2 µM; inhibition: stronger effect = higher value; nuclei count: measured here: cell number, toxicity
# [4] = Primary imaging screen for DUSP6 inhibitors that restore phospho-Erk in transfected HeLa cells, chemical complementation (AID 609;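 active means compounds giving at least 50% inhibition in the cell-based MKP-3 phosphatase rescue imaging test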;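 on inhibition: phospho-Erk level distribution per well compared with pooled transfected vehicle control wells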); settings: HeLa MKP-3 transfected, phospho-Erk imaging KS statistic, at 10 µM
# [5] = molecular target: Dual specificity protein phosphatase 6 (Homo sapiens) (UniProt Q16828); test: as above; settings: HeLa MKP-3 transfected, phospho-Erk imaging KS statistic, at 10 µM, stronger effect = higher value
# Sequence of Dual specificity protein phosphatase 6 (Homo sapiens) (Q16828 whole entry, looked up): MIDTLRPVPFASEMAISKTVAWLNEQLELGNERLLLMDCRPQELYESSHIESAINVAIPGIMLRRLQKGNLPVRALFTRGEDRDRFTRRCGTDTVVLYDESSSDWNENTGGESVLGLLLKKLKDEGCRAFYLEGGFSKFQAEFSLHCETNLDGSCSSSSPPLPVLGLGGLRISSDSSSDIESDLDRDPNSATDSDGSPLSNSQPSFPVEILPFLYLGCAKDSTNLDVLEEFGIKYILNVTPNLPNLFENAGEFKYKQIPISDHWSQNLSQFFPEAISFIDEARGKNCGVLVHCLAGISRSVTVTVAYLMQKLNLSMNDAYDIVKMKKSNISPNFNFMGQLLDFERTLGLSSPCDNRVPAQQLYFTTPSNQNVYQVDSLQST
# [6] = molecular target: Voltage-gated potassium channel subunit beta-2 (Rattus norvegicus) (UniProt P62483); test: inhibitors of rat Kvbeta2 reductase activity – biochemical, NADPH fluorescence, primary screen (AID 622;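 active means fluorescence slope higher than the sample average by over 3 SD, cut at about -0.22 in these data, passing the limit was not always enough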;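 further: slope of raw intensity against log time taken from 70 to 1610 s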); settings: recombinant KvBeta, 4-cyanobenzaldehyde reduction, at 10 µM, stronger effect = higher value
# Sequence of Voltage-gated potassium channel subunit beta-2 (Rattus norvegicus) (P62483 whole entry, looked up): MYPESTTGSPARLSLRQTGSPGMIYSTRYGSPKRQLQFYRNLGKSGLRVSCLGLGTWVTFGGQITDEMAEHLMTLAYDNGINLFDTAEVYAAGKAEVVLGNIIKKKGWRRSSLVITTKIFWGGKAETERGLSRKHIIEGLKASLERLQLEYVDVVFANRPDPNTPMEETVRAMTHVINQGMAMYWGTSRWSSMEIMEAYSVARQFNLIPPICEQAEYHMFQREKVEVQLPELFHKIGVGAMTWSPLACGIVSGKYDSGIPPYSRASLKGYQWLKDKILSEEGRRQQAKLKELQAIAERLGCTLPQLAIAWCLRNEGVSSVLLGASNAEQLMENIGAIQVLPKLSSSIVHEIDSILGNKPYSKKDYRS
# [7] = molecular target: Voltage-gated potassium channel subunit beta-2 (Rattus norvegicus) (UniProt P62483); test: enhancers of rat Kvbeta2 NADPH turnover – biochemical, NADPH fluorescence, primary screen (AID 623;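 active means NADPH fluorescence slope more negative than the mean of all samples by about 3 SD, 99.7% confidence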;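 further: fluorescence intensity change per second fitted from 20 to 320 s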); settings: Recombinant KvBeta, NADPH fluorescence decrease slope, 10 min; at 10 µM; stronger effect = lower value
# [8] = molecular target: Alpha-2C adrenergic receptor (Homo sapiens) (UniProt P18825); test: compounds altering alpha2C-coupled GIRK flux – cell-based, HEK293 alpha2C/GIRK1/2, thallium flux, primary screen (AID 624;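 active means fluorescence slope after compound addition differing from the mean of all screened samples at 99.7% confidence, in either direction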;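 further: slope of fluorescence ratio to pre-addition baseline per second over 15 to 24 s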); settings: thallium flux BTC fluorescence, at 10 µM, actives lie on both sides
# Sequence of Alpha-2C adrenergic receptor (Homo sapiens) (P18825 whole entry, looked up): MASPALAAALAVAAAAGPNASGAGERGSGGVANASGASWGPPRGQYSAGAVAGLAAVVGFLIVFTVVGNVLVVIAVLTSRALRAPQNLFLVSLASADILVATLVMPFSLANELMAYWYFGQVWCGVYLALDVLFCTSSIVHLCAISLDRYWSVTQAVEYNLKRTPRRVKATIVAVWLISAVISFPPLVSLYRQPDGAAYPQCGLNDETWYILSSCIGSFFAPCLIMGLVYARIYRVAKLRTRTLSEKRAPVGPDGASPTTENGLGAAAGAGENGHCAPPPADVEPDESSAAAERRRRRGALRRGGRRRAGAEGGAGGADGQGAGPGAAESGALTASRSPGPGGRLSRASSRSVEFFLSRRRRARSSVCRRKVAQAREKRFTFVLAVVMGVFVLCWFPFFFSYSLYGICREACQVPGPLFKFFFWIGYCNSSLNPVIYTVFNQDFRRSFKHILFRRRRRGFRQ
# [9] = inhibitors of larval lipid processing in zebrafish, primary screen, whole organism, PED6 fluorescence, gall bladder and intestine (AID 686;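 active means a full or partial loss of lipid-probe fluorescence in the fish gall bladder, intestine or both, judged by eye; inactive means no fluorescence loss, or compound toxic to the fish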;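 further: larvae 5 to 7 days old with five fish per well; signal comes from phospholipase A2 cleavage of quenched PED6 carried via bile; overnight exposure to compound and PED6 before scoring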); settings: Zebrafish larvae PED6 lipid processing, fluorescence scoring
# [10] = loss of swimming-algae plug formation – whole organism, Chlamydomonas reinhardtii, WT vs cilia-less mutant, absorbance, 96-well, primary screen (AID 463189); settings: Chlamydomonas reinhardtii gravitaxis, OD600 absorbance, 2 days; at 10 µM; stronger effect = higher value;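 further: 0% = wild type cc124 cells in DMSO and 100% = ciliumless bld1 mutant cells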
# [11] = blockers of RIG-like receptor reporter activation – cell-based, Sendai virus stimulus, luciferase, 10K MLSCN set, TLR/RLR signaling modifier project, primary screen (AID 602276;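 active means inhibition at or above 50% at 10 µM; inactive means inhibition below 50%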;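 further: firefly luciferase from ISG56 promoter only with Renilla not read in this screen; 0% = Sendai virus plus DMSO and 100% = medium plus DMSO without virus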); settings: HEK293 RL24 IRF3 luciferase reporter, at 10 µM, stronger effect = higher value
# [12] = TLR3 IRF3 reporter activation blockers – cell-based, poly I:C stimulus, luciferase, 10K MLSCN set, primary screen (AID 602277;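 active means inhibition of the reporter signal at or above 50%; inactive means inhibition below 50%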); settings: HEK293-TLR3 RL24 IRF3 luciferase reporter, at 10 µM, stronger effect = higher value
# [13] = molecular target: Muscarinic acetylcholine receptor M4 (Homo sapiens) (UniProt P08173); test: M4-linked GIRK flux change, two-sided – cell-based, HEK293 M4/GIRK, thallium flux, BTC-AM, M4 allosteric agonist project, primary screen (AID 625;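 active means fluorescence slope after compound addition differing from the mean of all tested samples at 99.7% confidence, mostly higher but some lower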;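 further: thallium influx through GIRK channels coupled to M4 in HEK293 cells with BTC-AM dye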); settings: at 10 µM, actives lie on both sides
# Sequence of Muscarinic acetylcholine receptor M4 (Homo sapiens) (P08173 whole entry, looked up): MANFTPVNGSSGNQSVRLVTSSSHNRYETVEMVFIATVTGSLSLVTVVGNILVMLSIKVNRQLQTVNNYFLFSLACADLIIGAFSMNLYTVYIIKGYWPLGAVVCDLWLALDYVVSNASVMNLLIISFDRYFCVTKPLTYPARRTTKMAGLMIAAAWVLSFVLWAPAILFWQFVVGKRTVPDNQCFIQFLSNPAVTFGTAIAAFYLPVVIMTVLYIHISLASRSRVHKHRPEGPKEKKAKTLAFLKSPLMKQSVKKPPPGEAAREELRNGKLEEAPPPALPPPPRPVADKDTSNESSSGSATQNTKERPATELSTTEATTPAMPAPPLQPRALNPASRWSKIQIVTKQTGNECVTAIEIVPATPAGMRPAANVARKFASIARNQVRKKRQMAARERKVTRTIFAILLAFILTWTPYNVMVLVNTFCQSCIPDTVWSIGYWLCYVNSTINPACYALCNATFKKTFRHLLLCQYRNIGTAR
# [14] = measured here: cell density z-score
# [15] = measured here: nuclear c-Myc green intensity z-score
# [16] = measured here: nuclear pErk red intensity z-score, stronger effect = higher value
compound,measurement,setting,value
O=c1[nH]c(=O)n(Cc2ccco2)c(O)c1C=NCCCn1ccnc1,cell count,[1],506
same,inhibition,[1],-1.7% (inactive)
same,inhibition of aggregation,[2],4.4% (inactive)
same,nuclei count,[2],89.9%
same,inhibition,[3],-104% (inactive)
same,nuclei count,[3],123%
same,z-score,[4]; [14],0.638
same,z-score,[4]; [15],-0.867
same,z-score,[4]; [16],0.884
same,inhibition,[5],-0.584% (inactive)
same,fluorescence slope,[6],-0.334 (inactive)
same,NADPH fluorescence slope,[7],-2.4e-05 (inactive)
same,slope,[8],0.00606 (inactive)
same,outcome,[9],inactive
same,inhibition,[10],14.1% (inactive)
same,inhibition,[11],8.16% (inactive)
same,inhibition,[12],21.1% (inactive)
CN(C)[C@@H]1C(=O)C(C(N)=O)=C(O)[C@@]2(O)C(=O)C3=C(O)c4c(O)cccc4[C@@](C)(O)[C@H]3C[C@@H]12,cell count,[1],668
same,inhibition,[1],5.4% (inactive)
same,inhibition of aggregation,[2],72.1% (active)
same,nuclei count,[2],99.1%
same,inhibition,[3],-85.3% (inactive)
same,nuclei count,[3],113%
same,z-score,[4]; [14],-0.618
same,z-score,[4]; [15],-0.0358
same,z-score,[4]; [16],-1.49
same,inhibition,[5],21.2% (inactive)
same,fluorescence slope,[6],-0.433 (inactive)
same,NADPH fluorescence slope,[7],-5.8e-05 (inactive)
same,slope,[8],0.00553 (inactive)
same,outcome,[9],inactive
same,inhibition,[10],22.3% (inactive)
same,inhibition,[11],10.4% (inactive)
same,inhibition,[12],33.9% (inactive)
OCCOCC#CCN1CCOCC1,cell count,[1],582
same,inhibition,[1],8.1% (inactive)
same,inhibition of aggregation,[2],-15.3% (inactive)
same,nuclei count,[2],100%
same,inhibition,[3],-167% (inactive)
same,nuclei count,[3],137%
same,z-score,[4]; [14],-0.584
same,z-score,[4]; [15],1.05
same,z-score,[4]; [16],0.188
same,inhibition,[5],17.8% (inactive)
same,fluorescence slope,[6],-0.497 (inactive)
same,NADPH fluorescence slope,[7],-5.8e-05 (inactive)
same,fluorescence slope,[13],0.006 (inactive)
same,outcome,[9],inactive
same,inhibition,[10],-6.14% (inactive)
same,inhibition,[11],19.2% (inactive)
same,inhibition,[12],20.5% (inactive)
CC(NC(C)(C)C)C(=O)c1cccc(Cl)c1 (stereo unspecified),cell count,[1],651
same,inhibition,[1],-1.3% (inactive)
same,inhibition of aggregation,[2],4% (inactive)
same,nuclei count,[2],102%
same,inhibition,[3],-75.7% (inactive)
same,nuclei count,[3],132%
same,z-score,[4]; [14],-0.59
same,z-score,[4]; [15],0.546
same,z-score,[4]; [16],-0.888
same,inhibition,[5],12.4% (inactive)
same,fluorescence slope,[6],-0.447 (inactive)
same,NADPH fluorescence slope,[7],-3.7e-05 (inactive)
same,slope,[8],0.00462 (inactive)
same,outcome,[9],inactive
same,inhibition,[10],-4.32% (inactive) and 13.4% (inactive)
same,inhibition,[11],11.7% (inactive)
same,inhibition,[12],29.6% (inactive)
C=CCn1c(O)c(C=NCCN(C)C)c(=O)[nH]c1=O,cell count,[1],342
same,inhibition,[1],-5% (inactive)
same,inhibition of aggregation,[2],-0.9% (inactive)
same,nuclei count,[2],97.7%
same,inhibition,[3],9.5% (inactive)
same,nuclei count,[3],97.2%
same,z-score,[4]; [14],0.486
same,z-score,[4]; [15],-0.511
same,z-score,[4]; [16],-0.0175
same,inhibition,[5],19.3% (inactive)
same,fluorescence slope,[6],-0.462 (inactive)
same,NADPH fluorescence slope,[7],-0.000118 (inactive)
same,slope,[8],0.00873 (inactive)
same,outcome,[9],inactive
same,inhibition,[10],-19.1% (inactive)
same,inhibition,[11],-1.86% (inactive)
same,inhibition,[12],-11.3% (inactive)
C[C@H]1OC[C@@H](C[N+](C)(C)C)O1,cell count,[1],534
same,inhibition,[1],-2.2% (inactive)
same,inhibition of aggregation,[2],21% (inactive)
same,nuclei count,[2],93.2%
same,inhibition,[3],-83.7% (inactive)
same,nuclei count,[3],112%
same,z-score,[4]; [14],0.485
same,z-score,[4]; [15],0.998
same,z-score,[4]; [16],-0.857
same,inhibition,[5],16.8% (inactive)
same,fluorescence slope,[6],-0.458 (inactive)
same,NADPH fluorescence slope,[7],-5.9e-05 (inactive)
same,slope,[8],0.0176 (active)
same,outcome,[9],inactive
same,inhibition,[10],-2.33% (inactive) and 9.97% (inactive)
same,inhibition,[11],1.89% (inactive)
same,inhibition,[12],50.9% (active)
Clc1ccc(COC(Cn2ccnc2)c2ccc(Cl)cc2Cl)c(Cl)c1 (stereo unspecified),cell count,[1],692
same,inhibition,[1],"-0.4% [at 2 µM, stronger effect = higher value, 0% TNFa-plus-vehicle, 100% no-TNFa wells] (inactive)"
same,inhibition,[3],-73.1% (inactive)
same,nuclei count,[3],144%
same,z-score,"[4]; measured here: cell density z-score, cells stimulated with TPA for 15 min",-0.0883
same,z-score,"[4]; measured here: nuclear c-Myc green intensity z-score, cells stimulated with TPA for 15 min",1.51
same,z-score,"[4]; measured here: nuclear pErk red intensity z-score, stronger effect = higher value, cells stimulated with TPA for 15 min",-0.416
same,inhibition,[5],31.1% [cells stimulated with TPA for 15 min] (inactive)
same,fluorescence slope,[6],-0.515 (inactive)
same,NADPH fluorescence slope,[7],-3.4e-05 (inactive)
same,slope,[8],0.00694 (inactive)
same,outcome,[9],inactive; toxic [screened at 20 µM (by protocol)]
same,inhibition,[10],36.1% (inactive)
same,inhibition,[11],15.4% (inactive)
same,inhibition,[12],32.2% (inactive)
Cc1ccc(C)c(C2(O)CC(C)N(C)CC2C)c1 (stereo unspecified),cell count,[1],530
same,inhibition,[1],1.6% (inactive)
same,inhibition of aggregation,[2],-5.5% (inactive)
same,nuclei count,[2],99.7%
same,inhibition,[3],-53.3% (inactive)
same,nuclei count,[3],111%
same,z-score,[4]; [14],-0.226
same,z-score,[4]; [15],0.594
same,z-score,[4]; [16],-0.947
same,inhibition,[5],5.35% (inactive)
same,fluorescence slope,[6],-0.458 (inactive)
same,NADPH fluorescence slope,[7],-4.2e-05 (inactive)
same,fluorescence slope,[13],0.00518 (inactive)
same,outcome,[9],inactive
same,inhibition,[10],-6.61% (inactive)
same,inhibition,[11],-14.7% (inactive)
same,inhibition,[12],94.6% (active)
O=c1[nH]c2ccccc2n1C1CCN(CCCC(c2ccc(F)cc2)c2ccc(F)cc2)CC1,cell count,[1],544
same,inhibition,[1],-2.2% (inactive)
same,inhibition,[3],-26.6% (inactive)
same,nuclei count,[3],108%
same,z-score,[4]; [14],-0.698
same,z-score,[4]; [15],0.151
same,z-score,[4]; [16],-0.248
same,inhibition,[5],5.42% (inactive)
same,fluorescence slope,[6],-0.556 (inactive)
same,NADPH fluorescence slope,[7],-6.4e-05 (inactive)
same,slope,[8],0.00493 (inactive)
same,outcome,[9],inactive
same,inhibition,[10],-5.72% (inactive) and -16.1% (inactive)
same,inhibition,[11],18.5% (inactive)
same,inhibition,[12],10.5% (inactive)
C[N+]1(C)[C@@H]2CC(OC(=O)[C@H](CO)c3ccccc3)C[C@H]1[C@@H]1O[C@@H]12 (stereo partly specified),cell count,[1],542
same,inhibition,[1],-16.3% (inactive)
same,inhibition of aggregation,[2],19% (inactive)
same,nuclei count,[2],107%
same,inhibition,[3],-56.7% (inactive)
same,nuclei count,[3],129%
same,z-score,[4]; [14],-0.698
same,z-score,[4]; [15],-0.0087
same,z-score,[4]; [16],-0.0821
same,inhibition,[5],-0.493% (inactive)
same,fluorescence slope,[6],-0.433 (inactive)
same,NADPH fluorescence slope,[7],2.1e-05 (inactive)
same,slope,[8],0.0054 (inactive)
same,outcome,[9],inactive
same,inhibition,[10],9.4% (inactive)
same,inhibition,[11],-2.08% (inactive)
same,inhibition,[12],22.3% (inactive)
